PKA-R1A act: activates the PKA-R1A holoenzyme complex. P00514+P68181. PKA-R1A dissociation, Cy5-IP20 fluorescence polarization; scaled: DMSO 0%, 113 µM cGMP 100%. activation, % at 11.4 µM. 0.083% of 340,000 active. AID 504707;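 active = percent activation above the mean of all tested compounds plus 3 SD, cut at about 19% in these data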;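 note: higher means more PKAc released from R1A so a rise in polarization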
PKA-R2B activ: activates the human PKA-R2B holoenzyme complex | activation, % at 11.4 µM | PKA-R2B holoenzyme dissociation, Cy5-IP20 fluorescence polarization; R2B truncated from residue 108, S112A mutant; 0% DMSO only, 100% 113 µM cGMP | 0.079% of 340,000 active | P22694+P31323;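 active = activation above a cutoff set at the mean over all compounds plus 3 SD, cut at about 18% in these data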;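 note: higher means more holoenzyme dissociation and a rise in polarization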
PAFAH1B3 inh: inhibitors of human PAFAH1B3 | 0.28% of 340,000 active | inhibition, % at 3.39 µM | recombinant PAFAH1B3, FP-rhodamine probe, fluorescence polarization | Q15102;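 active = inhibition above the screen-wide average of all tested compounds plus 3 SD, cut at about 25% in these data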;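 note: 0% = enzyme with DMSO only and 100% = wells lacking PAFAH1B3 protein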
Target sequence (Q15102 whole entry, looked up): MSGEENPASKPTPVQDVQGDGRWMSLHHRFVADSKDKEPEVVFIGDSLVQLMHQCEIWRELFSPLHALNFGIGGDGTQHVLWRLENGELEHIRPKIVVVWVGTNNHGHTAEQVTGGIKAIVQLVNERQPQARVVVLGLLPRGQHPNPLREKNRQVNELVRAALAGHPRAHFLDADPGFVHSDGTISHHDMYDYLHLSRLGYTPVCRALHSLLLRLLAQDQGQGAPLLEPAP
pPAFAH FP inh: inhibitors of human plasma PAF acetylhydrolase (pPAFAH). Q13093. recombinant pPAFAH, FP-rhodamine probe fluorescence polarization. inhibition, % at 3.39 µM. 1.5% of 330,000 active;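 active = inhibition above the mean inhibition across the screen plus 3 SD, cut at about 25% in these data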;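 note: inhibitors block binding of the rhodamine activity-based probe so polarization drops; 0% = enzyme with DMSO and 100% = wells lacking pPAFAH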
Target sequence (Q13093 whole entry, looked up): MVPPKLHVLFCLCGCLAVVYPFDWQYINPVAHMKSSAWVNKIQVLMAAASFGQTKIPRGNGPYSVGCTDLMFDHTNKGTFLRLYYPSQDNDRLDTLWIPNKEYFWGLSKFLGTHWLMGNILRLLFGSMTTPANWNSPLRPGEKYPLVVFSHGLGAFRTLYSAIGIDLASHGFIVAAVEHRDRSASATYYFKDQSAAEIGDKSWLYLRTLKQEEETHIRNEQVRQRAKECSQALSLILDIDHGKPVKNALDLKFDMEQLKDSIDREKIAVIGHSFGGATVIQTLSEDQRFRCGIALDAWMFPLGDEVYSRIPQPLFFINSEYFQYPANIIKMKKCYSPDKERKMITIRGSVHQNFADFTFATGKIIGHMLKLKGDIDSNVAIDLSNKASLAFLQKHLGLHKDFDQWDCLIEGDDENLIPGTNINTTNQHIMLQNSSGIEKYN
PAFAH1B2 FP inh: inhibitors of human PAFAH1B2; AID 492953; 1.2% of 340,000 active; inhibition, % at 3.39 µM; P68402; recombinant PAFAH1B2, FP-rhodamine activity probe, fluorescence polarization;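 active = inhibition above the mean of all tested compounds plus 3 SD, cut at about 24% in these data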;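 note: 0% = enzyme with DMSO and 100% = wells lacking PAFAH1B2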
PAFAH2 FP inh: PAFAH2 (human) inhibition; Q99487; recombinant PAFAH2, FP-rhodamine activity probe, fluorescence polarization; inhibition, % at 3.39 µM; 0.99% of 340,000 active;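 active = inhibition above the mean over all tested compounds plus 3 SD, cut at about 30% in these data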;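 note: inhibitors block probe labeling of enzyme so polarization drops; 0% = enzyme with DMSO and 100% = wells lacking PAFAH2 protein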
An asterisk follows results filed as active; · = not tested or not shown. Rows were chosen to be rich in hits. Some 2.6% of all compounds tested hit in one or more screens of this group.

SMILES	PKA-R1A act	PKA-R2B activ	PAFAH1B3 inh	pPAFAH FP inh	PAFAH1B2 FP inh	PAFAH2 FP inh
COCCCNC1=C(Cl)C(=O)c2ccccc2C1=O	1.9	-4.5	9.3	2.2	5.6	0.2
S=C1Cc2ccccc2N1	-2.9	4.9	28.9*	·	17.9	41.3*
O=C1NC(=O)C2(C=C(c3ccccc3)C(O)(c3ccccc3)C2)N1 (stereo not drawn)	-12.3	-8.9	5.2	·	8.3	13.0
O=S(=O)(Nc1ccccc1)c1ccc(S(=O)(=O)N2CCCC2)cc1	-2.6	-5.2	1.1	26.8*	6.4	-0.8
Cc1ccc(NS(=O)(=O)c2ccc(C(=O)NCC(c3ccco3)N3CCCCC3)cc2)cc1 (stereo not drawn)	1.6	0.0	3.0	29.5*	4.1	1.4
COc1ccc2c(c1)C(=NNc1ccc(C(=O)O)cc1)c1cc(OC)ccc1-2	-16.4	-15.4	27.0*	31.3*	11.1	21.0
O=C(O)Cc1ccc(-c2ccccc2-c2ccccc2)cc1	0.8	1.8	4.2	29.0*	79.6*	-7.1
COc1cc(/C=C/C(=O)OCC(=O)NC(=O)NC2CCCC2)ccc1OCC#N	3.9	0.9	2.7	·	3.9	12.6
COc1ccccc1NC(=O)NC1(C(=O)N2CCN(C)CC2)CCCCC1	7.2	3.0	4.1	0.0	-3.9	-7.9
CCC(CO)Oc1cc(NCc2ccc(Cl)cc2)c2ncn(C(C)C)c2c1 (stereo not drawn)	2.9	0.3	7.4	7.8	28.3*	6.2
Cc1cc(-c2ccccc2)c2ccc(NC(=O)C(C)(C)C)nc2n1	5.8	-3.1	14.3	9.2	32.6*	-12.7
COc1ccc(CCn2c(C)cc(C(=O)COC(=O)c3ccc(NC(=O)CC#N)cc3)c2C)cc1	-8.9	7.8	-22.9	10.0	-21.0	-44.8
CN(CC(=O)Nc1ccccc1Cl)CC(=O)c1c(N)n(Cc2ccccc2)c(=O)n(C)c1=O	-4.0	6.2	7.5	1.6	1.1	-10.5
CCn1c2ccccc2c2cc(NC(=O)C(C)C)ccc21	-7.8	-0.8	-0.6	9.1	1.4	12.6
CC(NC(=O)Cn1c(=O)[nH]c2ccsc2c1=O)C12CC3CC(CC(C3)C1)C2 (stereo not drawn)	-10.0	-5.9	8.6	14.5	27.7*	26.7
CCOCC(O)CSCc1ccc(Cl)cc1 (stereo not drawn)	-14.2	-13.2	-1.1	1.8	25.6*	2.9
C[C@H](CO)N1C[C@H](C)[C@@H](CN(C)Cc2ccc(-c3ccccc3)cc2)OCc2cnnn2CCCC1=O	4.8	-2.0	·	·	·	·
CCOc1ccc(N2C(=O)C(c3ccccc3)=C(c3nc4ccccc4s3)C2NC(C)=O)cc1 (stereo not drawn)	8.0	1.6	4.4	25.6*	-0.8	-6.0
COc1ccccc1N1CC(C(=O)Nc2nnc(SCC(=O)N3CCOCC3)s2)CC1=O (stereo not drawn)	-0.3	2.3	4.5	3.7	-0.4	2.1
COCCCNC(=O)c1nc2ccccc2c(=O)n1NC(=O)Nc1c(Cl)cccc1Cl	-9.8	-9.3	5.2	-2.2	6.5	2.8
O=C(O)Cc1c[nH]c2ccccc12	10.7	-3.8	14.2	1.6	5.4	2.8
O=C(O)C1CCCN(S(=O)(=O)c2ccc(Cl)s2)C1 (stereo not drawn)	1.0	12.8	5.5	4.5	29.3*	-1.8
Clc1cccc(Cl)c1CNc1ccc(N2CCCC2)cc1	·	·	·	27.4*	·	·
CCOc1ccc(C=NNc2ccc(S(=O)(=O)Nc3ccccc3C(=O)O)cc2[N+](=O)[O-])cc1OC	3.8	-4.9	13.1	25.1*	11.2	28.8
CC(C)(C)C(=O)COC(=O)c1ccc(O)cc1	-4.0	4.9	3.7	-5.7	5.1	-1.2
SMILES	PKA-R1A act	PKA-R2B activ	PAFAH1B3 inh	pPAFAH FP inh	PAFAH1B2 FP inh	PAFAH2 FP inh
O=C(OCCc1ccccc1)c1cc(O)c(O)c(O)c1	-2.9	-5.6	11.8	14.6	54.9*	16.9
CCCCC1=CC2=CC(=O)C(C)(O)C(=O)C2=CO1 (stereo not drawn)	·	·	·	41.4*	·	·
CCc1noc(C)c1C(=O)N(Cc1ccccc1)c1c(N)n(CCOC)c(=O)[nH]c1=O	0.0	-5.4	2.8	0.0	4.7	-4.9
CC(=O)C1=C(C)NC(SCC(=O)c2ccc(Cl)cc2Cl)=C(C#N)C1c1ccco1 (stereo not drawn)	-13.9	-8.9	2.7	28.3*	1.1	4.0
O=S(=O)(O)c1cc(O)c2c(O)c(N=Nc3cc(Cl)ccc3O)c(S(=O)(=O)O)cc2c1	1.0	0.0	35.4*	33.2*	33.7*	48.6*
Cc1ccc(Nc2nnc(SC/C(O)=C(\C#N)c3nc4ccccc4[nH]3)s2)c(C)c1	-7.4	-1.8	8.4	29.2*	20.9	-0.8
Cc1ccc2nc(NC(=O)c3ccc(OCC4CCCO4)cc3)sc2c1 (stereo not drawn)	-3.4	12.6	0.8	26.7*	-4.8	-8.3
Nc1c(/C=C2/C=CC(=O)C(O)=C2)c(=O)nc2sc(CC(=O)N3CCCCC3)nn12	3.5	-3.0	19.3	31.5*	54.3*	34.5*
O=C(COC(=O)c1ccc(Cl)c([N+](=O)[O-])c1)Nc1ccccc1OC(F)F	-10.1	-5.6	-1.0	31.9*	-0.1	25.7
CCCC(=O)NC(c1ccco1)c1cc(Cl)c2cccnc2c1O (stereo not drawn)	-9.9	-9.4	12.4	29.8*	5.5	-3.4
O=C(NCCCO)c1ccc2nc(-c3ccco3)c(-c3ccco3)nc2c1	6.0	-11.5	28.9*	·	18.1	32.9*
CCCCNC(=O)Oc1cc(CCl)on1	·	·	·	2.4	·	·
O=C(O)CC/C(=N/NC(=O)CNC(=O)Cc1ccc(Cl)cc1)c1ccccc1	1.1	-6.6	7.5	16.2	24.2*	-2.0
COc1cc(C(=S)N2CCOCC2)cc(OC)c1OS(=O)(=O)c1ccc(Cl)cc1	-7.1	-10.3	3.0	2.3	1.6	2.1
CN(Cc1ccc(Cl)s1)C(=O)CCl	0.0	-6.2	5.9	0.5	0.8	-1.9
COC(=O)c1sc(NC(=S)NNC(=O)c2c(Br)c(C)nn2C)c(C(=O)OC)c1C	-3.1	-7.1	13.4	20.5	6.6	30.0*
COc1ccccc1OC(=O)Cc1cccc2ccccc12	-3.6	-11.6	9.5	6.0	3.6	-1.8
CCN(CC)S(=O)(=O)c1ccc(NC(=O)c2ccc(OCC3CCCO3)cc2)cc1 (stereo not drawn)	-3.5	-0.8	-5.7	4.6	-3.7	-1.6
CCCCNC(=O)c1ccc(CS(=O)(=O)Cc2ccccc2F)o1	3.1	-0.8	6.2	25.2*	9.1	-1.4
O=C(CC1SC(=O)N(c2ccccc2)C1=O)Nc1ccc(Br)cc1 (stereo not drawn)	·	·	·	32.2*	·	·
CC(/C=C1\SC(=S)N(NS(=O)(=O)c2ccc(C)cc2)C1=O)=C\c1ccccc1	-1.9	-11.6	4.2	13.8	28.3*	4.4
COc1ccc(-c2ccc(SCC(=O)NC3CCCC3)nn2)cc1	-14.0	-2.2	·	·	·	·
